The whole screen tested about 57,000 […], of which about 2,500 (4.4%) were called active. Rule as the data show it: active = GI50 up to about 1.1 µM and inactive = higher. Not all results are given here. Results with a measured potency or affinity are listed apart.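 Following 48 hours of exposure in 96-well plates, responses at five concentrations were used to interpolate endpoints linearly. GI50 marks 50% less growth.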
What follows are substances tested on OVCAR-5 (assay: NCI tumour cell line growth inhibition, 48 h).

Substance	GI50
mu-(1,7-nanodiamine-N,N')bis-(cis-aminedichloroplatimum (II)), CHEMBL2146215	> 100 µM
CISPLATIN, CHEMBL11359	4.51 µM
[Bis(aminomethyl)pentamethylenesilane]dichloropaltinum(II), CHEMBL2146202	3.38 µM
[Bis(aminomethyl)ethylmethylsilane]tetrachloroplatinum(IV), CHEMBL2146192	6.49 µM
[Bis(aminomethyl)pentamethylenesilane]tetrachloropaltinum(IV), CHEMBL2146204	6.27 µM
cis-Bis[[(trimethylsilyl)methyl]amino]tetrachloroplatinum(IV), CHEMBL2146191	30.3 µM
[Bis(aminomethyl)dimethylsilane]tetrachloroplatinum(IV), CHEMBL2146190	7.29 µM
[Bis(aminomethyl)dimethylsilane]dichloroplatinum (II), CHEMBL2146201	30.5 µM
[Bis(aminomethyl)tetramethylenesilane]dichloropaltinum(II), CHEMBL2146205	7.55 µM
[Bis(aminomethyl)tetramethylenesilane]tetrachloropaltinum(IV), CHEMBL2146189	4.22 µM
